# Measured values: PubChem BioAssay (Tox21)
# Active and inactive are the calls of the source. Where a call stands in place of a potency, no number is given. The call rests on the fitted dose curve.
# Target: Gonadotropin-releasing hormone receptor (Homo sapiens) (UniProt P30968)
# Test: Human gonadotropin-releasing hormone receptor (GnRHR) small molecule agonists, calcium flux assay in GnRHR-HEK293 cells (AID 1920063); further: nearly all actives have a fitted effect of over 35% in size
# How it was run: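 HEK293 cells stably expressing human GnRHR were dye-loaded for 1 h at 37 C. Compound was added in agonist mode and fluorescence (Ex/Em 480/540) recorded kinetically for 3 min. Fifteen concentrations, triplicates.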
# Chain of Gonadotropin-releasing hormone receptor (Homo sapiens) (P30968 whole entry, looked up): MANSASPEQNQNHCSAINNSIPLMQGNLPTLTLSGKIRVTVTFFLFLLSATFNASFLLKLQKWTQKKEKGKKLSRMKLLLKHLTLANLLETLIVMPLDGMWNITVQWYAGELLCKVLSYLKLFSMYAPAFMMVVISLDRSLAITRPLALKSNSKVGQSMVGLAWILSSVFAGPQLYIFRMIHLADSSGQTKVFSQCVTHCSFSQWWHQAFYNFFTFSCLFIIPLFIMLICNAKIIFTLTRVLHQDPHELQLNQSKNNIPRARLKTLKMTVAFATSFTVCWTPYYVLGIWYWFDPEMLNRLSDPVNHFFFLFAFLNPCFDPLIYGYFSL
row,SMILES,Potency
1,CC(C)(C)NC(N)=O,inactive
2,Cc1ccc(N)cc1[N+](=O)[O-],inactive
3,C1CCCNCCC1,inactive
4,CCCCCCCCCCCCCC,inactive
5,CCC(C)SSC(C)CC (stereo not given),inactive
6,CCC(C(=O)OCCOCCN(CC)CC)c1ccccc1 (stereo not given),inactive
7,[Cl][In]([Cl])[Cl],inactive
8,CCC(CO)CO,inactive
9,CC(=O)CCC(C)C,inactive
10,C=CCOc1cc(Cl)ccc1C(=O)NCCN(CC)CC,inactive
11,CC(C)(C)NCCO,inactive
12,COc1ccc2c(c1)CCCC2=O,inactive
13,CCCCCC(=O)O[C@]1(C(C)=O)CC[C@H]2[C@@H]3CCC4=CC(=O)CC[C@]4(C)[C@H]3CC[C@@]21C,inactive
14,CCCCC(C)C(=O)O (stereo not given),inactive
15,CCOc1ccccc1OCC,inactive
16,NS(=O)(=O)c1ccccc1Cl,inactive
17,c1ccsc1,inactive
18,Cc1ccccc1C(=O)N1CC/C(=N\OS(=O)(=O)O)c2ccc(Cl)cc21,inactive
19,Cc1c(C(=O)c2c[nH]n(C)c2=O)ccc(S(C)(=O)=O)c1C1=NOCC1,inactive
20,CCCCCCC(C)(C)C(=O)O,inactive
21,O=[N+]([O-])c1ccc(/C=C/c2ccc([N+](=O)[O-])cc2S(=O)(=O)O)c(S(=O)(=O)O)c1,inactive
22,Cn1cnc2c1c(=O)[nH]c(=O)n2C,inactive
23,O=C(O)CNc1ccccc1,inactive
24,Cn1sccc1=O,inactive
25,O=S(=O)(O)c1cccc2c(S(=O)(=O)O)cccc12,inactive

row,SMILES,Potency
1,C1COC1,inactive
2,C#C[C@]1(O)CC[C@H]2[C@@H]3CCC4=CC(=O)CC[C@@H]4[C@H]3CC[C@@]21C,inactive
3,CCC/C=C/C=O,inactive
4,CCc1ccccc1O,inactive
5,CC(C=O)c1ccccc1 (stereo not given),inactive
6,CC(CC=O)CC(C)(C)C (stereo not given),inactive
7,O=S(=O)(O)c1cc(O)c(O)c(S(=O)(=O)O)c1,inactive
8,CCCCOCCCC,inactive
9,OC1OC[C@@H](O)[C@H](O)[C@H]1O (stereo not given in full),inactive
10,CCCCCCCCCCCCCCCC,inactive
11,FC(F)(F)C(Cl)Br (stereo not given),inactive
12,OCCOc1ccc(OCCO)cc1,inactive
13,CC(=O)OCCN(CCOC(C)=O)c1ccc(N=Nc2ccc([N+](=O)[O-])cc2C#N)cc1,inactive
14,CC(=O)N1C[C@H](O)C[C@H]1C(=O)O,inactive
15,CCCc1c2oc(C(=O)O)cc(=O)c2cc2c(=O)cc(C(=O)O)n(CC)c12,inactive
16,C=CCCCCCCCCCCCC,inactive
17,CCCCOC(=O)CCCCCCCC(=O)OCCCC,inactive
18,Cc1cccc(N(C)C)c1,inactive
19,CC(C=O)Cc1ccc(C(C)(C)C)cc1 (stereo not given),inactive
20,OCCCCl,inactive
21,NC(=O)NNc1ccccc1,inactive
22,CCCCCC(C)=O,inactive
23,CCOCCOCC,inactive
24,c1ccc2c(c1)CCC2,inactive
25,COC(=O)Nc1ccc(Cl)c(Cl)c1,inactive
